Measurements reported in PubChem BioAssay AID743293 (Broad Institute, 2014).
Potency and affinity values are given separately. The source made the active and inactive calls.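 Rule for the calls: active = compounds lowering fluorescence with a fitted half-maximal concentration at or below a set limit tied to top dose; inconclusive = flat curve with 30 to 70% inhibition, or poor fit; inactive = the rest.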

The molecules below were run against Caspase-9 (Homo sapiens) (UniProt P55211) (assay: caspase-9 enzyme inhibition, dose response, selectivity assay for caspase-6 inhibitor project, biochemical, fluorescence, plate reader, cherry-picked samples (AID 743293)). Details: purified caspase-9, Z-LEHD-R110 cleavage fluorescence; series mostly up to 35 µM.
Sequence of Caspase-9 (Homo sapiens) (P55211 whole entry, looked up): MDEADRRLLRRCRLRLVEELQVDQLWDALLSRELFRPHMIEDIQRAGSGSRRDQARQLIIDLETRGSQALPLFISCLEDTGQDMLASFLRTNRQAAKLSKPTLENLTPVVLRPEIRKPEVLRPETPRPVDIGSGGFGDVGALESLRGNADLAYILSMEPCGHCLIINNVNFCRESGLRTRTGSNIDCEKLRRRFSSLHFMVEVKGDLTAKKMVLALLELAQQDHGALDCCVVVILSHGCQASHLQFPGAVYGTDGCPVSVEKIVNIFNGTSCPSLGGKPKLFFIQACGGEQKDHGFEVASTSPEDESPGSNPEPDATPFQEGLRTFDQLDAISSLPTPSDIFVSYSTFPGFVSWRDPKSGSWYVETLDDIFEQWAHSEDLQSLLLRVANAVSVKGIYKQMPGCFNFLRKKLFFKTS

outcome, inactive:
COc1cc(C)c2c(c1C=O)Oc1c(c(C)c(O)c3c1C(O)OC3=O)OC2=O (stereo not given)
Cc1ccc(C)c(NC(=O)CN(C)C(=O)c2cccc(-n3cccc3)c2)c1
O=C(O)CCc1ccc(-c2ccc(Br)cc2)n1CC(=O)O
O=C(O)C1CCCCC1C(=O)Nc1cccc(Br)c1 (stereo not given)
COCCn1c2nc(=O)n(-c3ccccc3)c(=O)c-2nc2ccccc21
Cn1cnnc1SCC(=O)Nc1ncc([N+](=O)[O-])s1
C/C(CC(=O)N1CCCC1)=N\NC(=O)c1cc2ccccc2cc1O
CCCCN(C(=O)c1cccc(-n2cccc2)c1)c1c(N)n(Cc2ccccc2)c(=O)[nH]c1=O
CC(C)(C)c1ccc(NC(=O)COC(=O)c2ccc([N+](=O)[O-])s2)cc1
O=P(c1ccccc1)(c1ccccc1)c1cc(S(=O)(=O)O)ccc1O
COc1ccc([N+](=O)[O-])cc1NC(=O)CCS(=O)(=O)c1ccc(Br)cc1
CCCCNC(=O)c1nc(C2CCNCC2)oc1-c1cccc(C(F)(F)F)c1
Cc1cc(C=O)c(C)n1-c1cc(C(=O)O)cc(C(=O)O)c1
COc1ccc(NS(=O)(=O)c2ccc3c(c2)[C@H]2C=CC[C@H]2[C@@H](c2ccc(C(=O)O)cc2)N3)cc1
O=C(O)/C(=C\c1ccc(Cl)c([N+](=O)[O-])c1)c1ccc(S(=O)(=O)N2CCCC2)s1
O=C(Nc1ccc2nc3n(c(=O)c2c1)CCCCC3)c1c(F)ccc([N+](=O)[O-])c1F
CCCSC1=N/C(=C\c2ccc([N+](=O)[O-])o2)C(=O)S1
COc1cc(-c2ccc(Nc3ccccc3C(=O)O)c(OC)c2)ccc1Nc1ccccc1C(=O)O
O=C1CN(C(=O)COC(=O)c2ccc([N+](=O)[O-])s2)c2ccccc2N1
O=C(CCO)c1ccc(O)cc1
Cc1ccc(S(=O)(=O)Nc2csc(C)c2C(=O)O)cc1
O=c1c(CO)cc(CO)cc(CO)c1O
Nc1ccc(Nc2ccccc2)c(S(=O)(=O)O)c1
CCOc1ccc2nc3cc(NCc4ccc(OC)cc4)ccc3c(N)c2c1
CCOC(=O)c1sc2nc(OCCN3CCOCC3)cc(C)c2c1N
O=C(O)Cc1ccc(-n2cccc2)cc1
COc1ccc(NC(=O)CN(C)C(=O)c2cccc(-n3cccc3)c2)cc1
CCCN(C(=O)c1cccc(-n2cccc2)c1)c1c(N)n(Cc2ccccc2)c(=O)[nH]c1=O
O=C(Nc1ccc(S(=O)(=O)Nc2cnc3ccccc3n2)cc1)c1ccc(Cl)c([N+](=O)[O-])c1
COc1ccc(C(=O)OCC(=O)Nc2ncc([N+](=O)[O-])s2)cc1OC
